From PubChem BioAssay (NCI)
About 83,000 compounds went through this panel and 20% of them were active in at least one assay; those are over-represented in the sample as a whole.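 In brief: 96-well plates, 48 h treatment, single concentration, percent growth endpoint.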 Calls of active or inactive are those of the source. Rule for the calls: active = growth percent below 10; inactive = the rest.

Tested on: HL-60(TB) leukemia
Assay: NCI-60 one-dose screen, 48 h (100 = growth as untreated, 0 = no growth, -100 = all killed)
Conditions: 10 µM unless noted

| Compound | growth |
| --- | --- |
| CS(=O)(=O)c1ccc(-n2cc(/C=N/O)c(-c3ccccc3)n2)cc1 | -45.8% (active) |
| CC(c1ccccc1)N1C(=O)/C(=C/c2csc(C#N)n2)SC1=S (configuration not stated) | 4.32% (active) |
| CN1CCN(Cc2ccc(NC(=O)c3cncc(C#Cc4cnc5ccc(OCC6(C)COC6)nn45)c3)cc2C(F)(F)F)CC1 | -27.6% (active) |
| CC[C@]12C=CCN3CC[C@@]4(c5ccc(OC)cc5N(C)[C@H]4[C@@](O)(C(=O)OC)[C@@H]1OC(=O)CCN1CCc4ccccc4C1)[C@@H]32 | 80.4% (inactive) |
| COc1cc(/C=C/C(=O)c2ccc(NC(=O)CSc3nnc(-c4ccc(-c5nc6ccc(Cl)cc6[nH]5)cc4)o3)cc2)cc(OC)c1OC | 73.6% (inactive) |
| NS(=O)(=O)c1cccc(Nc2nc(SCC(=O)c3ccc(Br)cc3)nc3ccccc23)c1 | 79.1% (inactive) |
| CN(C)C(=O)C1=NC(CO)C(=O)N(c2ccc(Cl)cc2)N1 (configuration not stated) | 110% (inactive) |
